# APE1 inh = qHTS Assay for Inhibitors of the Human Apurinic/apyrimidinic Endonuclease 1 (APE1); DNA repair nuclease/redox regulator APEX1 (Homo sapiens), P27695; Potency, µM (series often up to 65.8 µM), inactives show at the highest dose activity change, negative = inhibition, most hits filed as inhibitors; 0.35% of 350,000 active; AID 2517, 2012; recombinant APE1, TAMRA/BHQ-2 abasic DNA cleavage fluorescence;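 note: potency is the fitted concentration of half-maximal effect; plate controls were vehicle for no effect and reference inhibitor for full effect; nearly all actives have a fitted effect of over 55% in size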
#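 Kinetic fluorescence read (525 ex/598 em nm, three reads 60 s apart) of AP-site incision; signal = third minus first read. Enzyme 0.75 nM, dual-labelled THF duplex 50 nM, compound preincubation 15 min RT.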
# FEN1 inh = qHTS Assay for the Inhibitors of Human Flap endonuclease 1 (FEN1); P39748; Recombinant FEN1 flap cleavage, fluorescence, 15 min; Potency, µM (top dose mostly 114 µM), for inactives: top-dose activity change, negative = inhibition, most hits filed as inhibitors; 0.35% of 390,000 active; AID 588795, 2011; note: potency is the fitted concentration of half-maximal effect; nearly all actives have a fitted effect of over 65% in size
#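 Quantitative HTS format: each compound was titrated, incubated with 10 nM nuclease for 15 min at room temperature, then challenged with flap substrate at 50 nM final. Signal change over 15 min gave concentration–effect curves.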
# BLM helicase inh = qHTS Assay for Inhibitors of Bloom's syndrome helicase (BLM) | Potency, µM (doses to about 56.1 µM), without a hit: top-dose activity change, negative = inhibition, usual class: inhibitors | AID 2528, 2010 | 0.2% of 350,000 active | recombinant BLM DNA unwinding, fluorescence dequenching;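 note: potency is the fitted concentration of half-maximal effect; plate controls were vehicle for no effect and no enzyme for full effect; nearly all actives have a fitted effect of over 35% in size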
# RECQ1 helicase = qHTS Assay for Inhibitors of RecQ-Like Dna Helicase 1 (RECQ1). ATP-dependent DNA helicase Q1 (Homo sapiens), P46063. 0.54% of 240,000 active. RECQ1 DNA unwinding, red fluorescence kinetic read. AID 2549, 2010. Potency, µM (highest dose often 57.3 µM), for inactives: top-dose activity, negative = inhibition, hits mostly inhibitors;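 note: potency is the fitted concentration of half-maximal effect; plate controls were vehicle for no effect and no enzyme for full effect; nearly all actives have a fitted effect of over 30% in size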
#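 RECQ1T1 50 nM; forked duplex (20 bp + 30-nt ss tails) 200 nM, ATP 2 mM final; pH 8.0, 2 mM MgCl2, 2.5 ug/ml poly(dI-dC); 15 min compound preincubation; discontinuous kinetic read over 2 h at RT.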
# PI5P4K alpha inh = qHTS for Inhibitors of phosphatidylinositol 5-phosphate 4-kinase (PI5P4K); Phosphatidylinositol 5-phosphate 4-kinase type-2 alpha (Homo sapiens), P48426; PI5P4Kalpha enzyme, ADP-Glo luminescence, 60 min; hits give low values; max response, %; 1.2% of 330,000 active; AID 652105, 2013; active = max response of -50% or lower; inconclusive = between -30% and -50%; inactive = -30% or higher; note: value at the top dose of about 77 µM
#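 Human PI5P4Kalpha with substrate in 0.038 M HEPES pH 7.4, 0.28 mM EGTA, 0.1% CHAPS, 5% DMSO; reaction started with 5 microM ATP (final), 60 min at room temperature. ADP formed read by ADP-Glo luminescence.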
# WRN helicase inh = qHTS for Inhibitors of WRN Helicase | Potency, µM (series often up to 114 µM), without a hit: at the top dose activity change, negative = inhibition, most hits filed as inhibitors | WRN helicase unwinding, fluorescent forked duplex, kinetic | Bifunctional 3'-5' exonuclease/ATP-dependent helicase WRN (Homo sapiens), Q14191 | 0.46% of 360,000 active | AID 651768, 2012; note: potency is the fitted concentration of half-maximal effect; nearly all actives have a fitted effect of over 55% in size
#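 WRN at 20 nM final preincubated with compound 15 min at room temperature; reaction started with 100 nM fluorophore/quencher forked duplex oligonucleotide and 2 mM ATP final. Unwinding followed kinetically by red fluorescence (ex 525, em 598 nm).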
# * marks the source's active call; other numbers are inactive results; i = inactive; ? = inconclusive; . = no result shown; [ ] = another dose, or the depositor's remark. Hits are enriched below; roughly 1.5% of the tested compounds scored in any of these assays. Unless noted, calls come from the whole dose curve; as a rule, active = well fitted curve in the direction sought with a large enough effect; inconclusive = small, poorly fitted or top-dose-only effect, or another doubt; inactive = no such curve, though single readings can be large; an effect the other way counts as inactive or inconclusive. Unless noted, % is set by controls: 0 for no effect and ±100 for the full control effect.
SMILES,APE1 inh,FEN1 inh,BLM helicase inh,RECQ1 helicase,PI5P4K alpha inh,WRN helicase inh
C=CCOc1ccc(C=NNc2ccc(S(=O)(=O)Nc3ccccc3C(=O)O)cc2[N+](=O)[O-])cc1OC,?,?,.,.,-83*,50µM*
COc1ccccc1NC(=O)c1c(NCc2sccc2C)sc2c1CCCCC2,.,-16%,-5%,.,.,.
CCCCn1c(=O)c2oc3ccccc3c2n(Cc2ccc(OC)cc2)c1=O,.,22%,-1%,.,.,.
Cc1ccc(O)c(Nc2c3ccccc3nc3ccccc23)c1,-12%,-13%,-3%,.,-13,-29%
CCOC(=O)/C=C1\SCC(=O)N1CC(=O)c1ccc[nH]1,?,-2%,?,-22%,-53*,-7%[11.6 µM]
CCOC(=O)c1ccc(N(C(=O)c2ccccc2)c2ccccc2)cc1,.,-27%,.,.,.,.
CCN1CC2([N+](=O)[O-])C=CC(=O)C([N+](=O)[O-])(C1)C2CC(=O)c1ccccc1 (configuration not stated),6%,13%,-2%,-12%,-53*,-36%[57.1 µM]
COc1ccc(/C=C2/C(=O)ON=C2c2ccccc2)cc1OC,-2%,-8%,1%,-5%,-59*,?
C=C(C)C1CCC2(C(=O)O)CCC3(C)C(CCC4C5(C)C(C=O)C(O)C(C)(C)C5CCC43C)C12 (configuration not stated),?,-5%,-10%,i,-54*,-4%[11.6 µM]
Cc1c(CCC(=O)O)c(=O)oc2cc3occ(-c4ccc(Cl)cc4)c3cc12,-12%,?,-4%,.,?,-21%[11.6 µM]
CCc1nn(CC(=O)N2CCN(c3cccc(Cl)c3)CC2)c(=O)c2cc3sccc3n12,.,-1%,-6%,.,.,.
NNc1nc2c(-c3ccc(Cl)cc3)nnn2c2ccccc12,-1%,-12%,1%,-4%,-2,-7%
CCN1C(=O)/C(=C/C=C2\N(CC)c3cc(S(=O)(=O)N(C)C)ccc3N2c2ccccc2)SC1=S,-7%,-19%,50%,0.79µM*,-9,?
COc1ccc(Cc2nc3ccccc3n2CC(=O)N/N=C/c2ccc(O)cc2)cc1OC,-2%,-11%,1%,-1%,1,-8%
CCCCC1(C)NC(=S)N2N1C(=S)NC2(C)CCCC (configuration not stated),-1%,6%,1%,-2%,?,56µM*
CCN(CC)c1ccc2c(-c3ccc(S(=O)(=O)O)cc3S(=O)(=O)[O-])c3ccc(=[N+](CC)CC)cc-3oc2c1,27µM*,?,25µM*,.,-51*,.
COc1ccc(/C=N/N=C2/NC(=O)C(CC(=O)O)S2)cc1OCc1ccc(Cl)cc1Cl (configuration not stated),?,-18%,-8%,1%,-56*,?
Cc1nn(C)cc1/C=C1\SC(=S)NC1=O,?,10%,-3%,i,-82*,-21%
O=c1cc(-c2ccc(O)c(O)c2)oc2ccc3ccccc3c12,0.42µM*,?,.,.,-20,-30%

# Screening data as filed in PubChem.
